Bioassay records: PubChem BioAssay, several laboratories
ADAM10 inh = inhibits human ADAM10. recombinant ADAM10, EDANS/DABCYL FRET peptide cleavage, 3 h. inhibition, % at 7 µM. O14672. 370,000 tested, 0.62% active;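 active = inhibition above a per-campaign cutoff equal to the mean of compounds falling between control-based bounds plus 3 SD, cut at about 20% in these data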
Target sequence (O14672 214-748 limits assumed): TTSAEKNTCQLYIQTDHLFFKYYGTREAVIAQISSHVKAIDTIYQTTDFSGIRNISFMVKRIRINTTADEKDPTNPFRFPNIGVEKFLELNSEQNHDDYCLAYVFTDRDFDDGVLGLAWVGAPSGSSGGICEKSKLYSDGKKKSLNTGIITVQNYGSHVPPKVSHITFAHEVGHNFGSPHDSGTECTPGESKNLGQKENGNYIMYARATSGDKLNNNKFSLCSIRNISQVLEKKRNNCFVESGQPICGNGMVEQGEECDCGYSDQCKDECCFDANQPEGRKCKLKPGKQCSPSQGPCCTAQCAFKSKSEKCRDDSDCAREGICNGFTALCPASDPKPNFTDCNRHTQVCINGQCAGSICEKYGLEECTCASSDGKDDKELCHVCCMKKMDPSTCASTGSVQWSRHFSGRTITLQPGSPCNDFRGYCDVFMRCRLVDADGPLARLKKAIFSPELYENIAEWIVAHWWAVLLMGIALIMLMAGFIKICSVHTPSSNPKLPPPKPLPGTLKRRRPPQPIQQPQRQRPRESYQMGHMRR
proKLK7 act = proKLK7 (human) activation, primary screen | P49862 | 370,000 tested, 0.9% active | activation, % at 7 µM | purified proKLK7, EDANS-DABCYL substrate fluorescence; 100% is mature enzyme control, 0% vehicle;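 active = activation above the mean of all tested compounds plus 3 SD, computed per campaign excluding outliers beyond control limits, cut at about 13% in these data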
CendR NRP1 mod = modulators of CendR peptide binding to human neuropilin-1. O14786. FAM-RPARPAR peptide binding to NRP-1, fluorescence polarization. inhibition, % at 25 µM. 360,000 tested, 0.85% active. AID 602438;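 active = inhibition or corrected inhibition above about 18%, plus a signal ratio from 0.5 to 1.5, limit read from the data, passing the limit was not always enough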
HGIII-sPLA2 inh = Blocks human group III sPLA2 activity. 370,000 tested, 0.56% active. inhibition, % at 12.2 µM. Q9NZ20. AID 743126. QFRET BODIPY PC-A2 liposome hydrolysis, fluorescence;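 active = inhibition above mean plus 3 SD of compounds lying within the high and low control bounds, cut at about 19% in these data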
ADAM17 inh = inhibitors of human ADAM17. P78536. recombinant ADAM17, EDANS/DABCYL FRET peptide cleavage. inhibition, % at 6.95 µM. 370,000 tested, 0.83% active;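 active = inhibition above the mean of compounds lying between control limits plus 3 SD, set per campaign, cut at about 8.5% in these data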
proKLK7 act conf = proKLK7 activation, confirmation; shares compounds with proKLK7 act; purified proKLK7, EDANS-DABCYL substrate fluorescence; scaled: vehicle 0, mature enzyme 100; activation, % at 7 µM; 3,200 tested, 68% active;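 active = activation, as change over the incubation, above the mean of all tested compounds plus 3 SD, cut at about 13% in these data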
EDANS-DABCYL int = counter-screen for kallikrein-7 activators: EDANS-DABCYL optical interference. shares compounds with proKLK7 act. EDANS-DABCYL substrate fluorescence interference, no enzyme, 4 h; solvent 0%, active enzyme control 100%. activation, % at 7 µM. 3,200 tested, 80% active;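 active = activation above the all-compound mean plus 3 SD, ignoring values outside control-based bounds, cut at about 4.8% in these data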;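 note: value is the 4 h activation minus the activation read at time zero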
Numbers stand for hits; – = inactive; · = not tested or not shown. In the library only some 3.4% were active in any assay of this set; here they are far more common.

SMILES	ADAM10 inh	proKLK7 act	CendR NRP1 mod	HGIII-sPLA2 inh	ADAM17 inh	proKLK7 act conf	EDANS-DABCYL int
COc1ccccc1Oc1coc2c(CN(C)C)c(O)ccc2c1=O	–	61.7	–	–	–	63.5	68.8
CN1C(=O)c2cc(NS(=O)(=O)c3cccc(F)c3)ccc2OC[C@@H]2O[C@H](CC(=O)O)CC[C@H]21	–	–	·	–	–	·	·
CC(C)(C)NC(=O)N1CCC(CO)(Cc2ccccc2Cl)CC1	–	–	–	–	–	·	·
COC(=O)c1cc(-c2cnc(OC)nc2OC)c(=O)n2c1CCC2	–	–	·	–	–	·	·
C[C@@H]1CN([C@H](C)CO)C(=O)c2cc(NC(=O)C3CCCCC3)ccc2O[C@@H]1CN(C)Cc1ccc(C(F)(F)F)cc1	–	–	–	–	–	·	·
CCCCCn1c(N)c(C#N)c2nc3ccccc3nc21	–	22	–	–	–	–	–
O=c1[nH]c2cc([N+](=O)[O-])ccc2c2ccc([N+](=O)[O-])cc12	–	–	–	–	–	·	·
O=C1Nc2ccc(S(=O)(=O)NCC3CCCO3)c3cccc1c23 (stereo not given)	–	48	–	–	–	66	74
CCOC(=O)CC(=O)CSc1nc2c(cc1C#N)CCCCC2	–	29	–	–	–	59	62
C[C@H](O)C(=O)C1=Nc2c(nc(N)[nH]c2=O)NC1	–	16.4	–	–	–	28.1	33.4
O=C(NCc1ccccc1)c1cccc(S(=O)(=O)N2CCCCC2)c1	–	–	31	–	–	·	·
Cc1ccc(SC[C@H](CC(C)C)N2CCN(CCc3ccccc3)CCC2=O)cc1	–	–	–	–	–	·	·
CN1CCN(C(c2ccc(Cl)cc2)c2cc(Cl)c3cccnc3c2O)CC1 (stereo not given)	–	–	–	–	–	·	·
CCOC(=O)c1ccc(Oc2c(C)oc3c(CN4CCN(C)CC4)c(O)ccc3c2=O)cc1	–	118.8	–	–	–	75.9	70.2
O=C(CN[C@@H](Cc1c[nH]c2ccccc12)C(=O)NCCc1c[nH]c2ccccc12)NC1CCCCC1	–	·	·	–	–	·	·
COC(=O)c1ccc(COC(=O)C2CCN(S(=O)(=O)c3ccccc3C(=O)OC)CC2)cc1	–	–	–	–	–	·	·
CCCNC(=O)C[C@H]1CC[C@H]2[C@@H](COc3ccc(NC(=O)Nc4ccc(C#N)cc4)cc3C(=O)N2C)O1	–	–	·	–	–	·	·
COc1cc(CNC(C)(C)CO)cc(Br)c1OCc1ccc(Cl)cc1Cl	–	–	–	–	–	·	·
C[C@]12c3[nH]c4cc(-c5ccco5)ccc4c3CCN1C(=O)[C@@H](CC(=O)NCCc1ccccn1)C[C@@H]2C(=O)N1CCOCC1	–	113	–	–	–	52	68
C=CCn1c(CSc2nnc(-c3ccccc3)n2C)n[nH]c1=S	–	–	–	–	–	·	·
CC(C)=CCC/C(C)=C/CNCC(=O)N1c2ccccc2[C@]2(c3ccccc3)C[C@@H]3C(=O)N(C/C=C(\C)CCC=C(C)C)CC(=O)N3[C@H]12	–	–	·	–	–	·	·
Cc1oc2c(CN3CCCC3)c(O)ccc2c(=O)c1Oc1ccccc1Br	–	82.6	–	–	–	55.8	76.0
O=[N+]([O-])c1ccc(Nc2ccccc2)c2nonc12	–	–	–	–	–	·	·
Cc1c(CCC(=O)O)c(=O)oc2cc(O)ccc12	–	40	–	–	–	66	79
CN1C2=N[C@@H](c3cccc(C(F)(F)F)c3)CC(=O)N2/C(=C\c2ccccc2)[C@H]1c1ccccc1	–	·	·	–	–	·	·
SMILES	ADAM10 inh	proKLK7 act	CendR NRP1 mod	HGIII-sPLA2 inh	ADAM17 inh	proKLK7 act conf	EDANS-DABCYL int
COc1cccc2c1cc1c(=O)n(CC(=O)NCCCN3CCN(C)CC3)nc(C)n12	–	60	–	–	–	83	76
CC(=O)N1CC2(NC(=O)c3ccccc3N2)c2ccccc21 (stereo not given)	–	19.1	–	–	–	16.6	18.1
Cc1cc(C)cc(NC(=O)OC2CCC23CCCCC3)c1 (stereo not given)	–	–	·	–	–	·	·
CCOC(=O)C1CN(S(=O)(=O)c2ccc(C)cc2)c2cc(S(=O)(=O)CC)ccc2O1 (stereo not given)	–	–	–	–	–	·	·
COc1ccc2nc(NC(=O)c3cccs3)sc2c1	–	25.5	–	–	–	–	–
CCOC(=O)C(NC(=O)NCc1ccc(F)cc1)(OCC)C(F)(F)F (stereo not given)	–	–	–	–	–	·	·
Cc1cc(=O)oc2c(CN3CCOCC3)c(O)ccc12	–	100	–	–	–	74	65
Cc1cc(=O)oc2c(CN3CCCCC3)c(O)ccc12	–	118	–	–	–	71	73
CN(CCO)c1ccc2c(c1)Oc1ccccc1CN(Cc1cn(Cc3ccc(C(F)(F)F)cc3)nn1)S2(=O)=O	–	–	·	–	–	·	·
CCN(CC)C(=O)CN1C(=O)C2(NC(=O)c3ccccc3N2)c2ccccc21 (stereo not given)	–	–	–	–	–	·	·
O=c1c2ccccc2nc2ccccn12	–	49.8	–	–	–	42.5	41.2
CCNc1cc2oc(=O)c(CN3CCOCC3)c(C)c2cc1C	–	43	25	–	–	69	78
Cc1ccc(OC(=O)c2cccc(S(=O)(=O)N(C)C)c2)c(-n2nc3ccccc3n2)c1	–	–	–	–	–	·	·
CC(=O)N1CCc2cc3nc(C)cc(C)c3cc21	–	25.5	–	–	–	–	–
CC(C)CN1C(=O)c2ccc(NC(=O)c3cccs3)cc2C1=O	–	12.9	–	–	–	–	–
COC(=O)c1cccc(NC(=S)NCc2ccc(F)cc2)c1	–	–	46	–	–	·	·
O=C(Nc1cccc(NC(=O)c2ccc(-c3ccc(Br)cc3)o2)c1)c1ccco1	–	440	–	–	–	446	213
CCn1ccnc1CN(C)Cc1cn(-c2cccc(C)c2)nc1-c1cccc(F)c1	–	–	–	–	–	·	·
O=C(CNS(=O)(=O)c1ccc(F)cc1)N1CCN(c2ccccn2)CC1	–	–	·	–	–	·	·
COCCN1C=C(C(=O)OC)C(c2ccccc2Cl)C(C(=O)OC)=C1	–	42	22	–	–	–	–
COc1ccc(/C=C/C(=O)Nc2ccccc2F)cc1S(=O)(=O)N1CCOCC1	–	–	–	–	–	·	·
CCCCOCCCNC(=O)C[C@H]1C[C@@]2(C(=O)OC)C(=C[C@H](C(C)(C)C)O[C@@H]2C)N(Cc2ccc3c(c2)OCO3)C1=O	–	–	·	–	–	·	·
COC(=O)[C@H](CC(C)C)N(Cc1cn(CC2CCCCC2)nn1)S(=O)(=O)c1ccc(F)cc1Br	–	–	·	–	–	·	·
COCCCNC(=O)C[C@H]1C[C@H](C(=O)N2CCOCC2)[C@@]2(CCC3CCCC3)c3[nH]c4cc(-c5ccco5)ccc4c3CCN2C1=O	–	23.2	–	–	–	12.6	17.6
CN(Cc1ccccc1F)Cc1cc(=O)oc2cc(O)c(Cl)cc12	–	59.6	–	–	–	68.5	60.7
COc1ccccc1NC(=O)Nc1nc(CC(=O)Nc2ccc(OC)c(OC)c2)cs1	–	–	–	–	–	·	·
COc1ccc(C2=NS(=O)(=O)N(C)C(C(=O)NC3CCCCC3)=C2)cc1OC	–	13	–	–	–	–	–
CCCCNC(=O)C1(C(=O)C2CC2)CC(c2ccccc2C(F)(F)F)=NO1 (stereo not given)	–	–	·	–	–	·	·
